This passage reports composite z-score, composite Z-score and z-score results from PubChem BioAssay.

Activity calls are given as the source filed them.

Test [1] has as its target Albumin (Bos taurus) (UniProt P02769). Put plainly: compounds binding labelled BSA control protein – biochemical, small-molecule microarray, Alexa647 label, 635/667 nm fluorescence, artefact control for SMM control protein annotation, profiling panel (AID 1118).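 Note: score merges 667 nm emission intensity and signal-to-noise per printed compound spot.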 Particulars: BSA-A647 binding, fluorescence 635 nm, higher = more signal.
Test [2] can be described thus: probe aXIP binding to arrayed compounds – biochemical, NeuroSMM set, 635/667 nm fluorescence, primary screen (AID 1119).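 Note: probe is the protein aXip251-270 applied at 1 µg/mL to compound-printed slides; binding of probe to printed compounds measured as 667 nm fluorescence plus signal to noise.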 Particulars: small-molecule microarray, higher = more signal, called active from +8 up or from −8 down.
A short description of test [3]: probe aNOTCH3 binding on compound microarray – biochemical, small-molecule microarray, 635/667 nm fluorescence, primary screen (AID 1120).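 Note: probe is a biotin-tagged antibody raised against NOTCH3 rather than NOTCH3 protein; score merges spot fluorescence near 667 nm with spot signal to noise.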 Particulars: higher = more signal.
A short description of test [4]: probe aNOTCH2 binding on compound microarray – biochemical, small-molecule microarray, 635/667 nm fluorescence, primary screen (AID 1121).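 Note: score merges feature fluorescence read at 667 nm with its signal to noise.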 Particulars: higher = more signal.
Test [5] deals with Carbonic anhydrase 2 (Homo sapiens) (UniProt P00918). Kind of test: compounds binding carbonic anhydrase 2 – biochemical, small-molecule microarray, Alexa647-labelled CAII, profiling panel (AID 1122). Particulars: CAII-A647 binding fluorescence, higher = more signal.
The nature of test [6]: COS7 lysate on small-molecule microarray, probe aHis, 635 nm (AID 1123).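 Note: z-score combines 667nm fluorescence intensity with signal-to-noise per printed compound spot.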 Particulars: COS7 cell lysate, fluorescence, higher = more signal.
A short description of test [7]: probe aLAP1 signal on lysate-treated microarray – cell lysate, small-molecule microarray, COS7 lysate, primary screen (AID 1124).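 Note: lysate comes from COS7 cells expressing LAP1 and is applied at 0.3 µg/mL; score merges spot fluorescence near 667 nm with signal-to-noise over triplicate slides.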 Particulars: probe aLAP1, fluorescence, higher = more signal.
Test [8] relates to Sam68 (KHDRBS1). Kind of test: compounds binding KHDRBS1 protein – biochemical, small-molecule microarray, 635 nm fluorescence, primary screen (AID 1125).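 Note: score merges 667 nm channel intensity with signal to noise over triplicate slides.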 The conditions noted are these: higher = more signal.
Test [9] concerns Chordin-like protein 2 (CHRDL2). Put plainly: compounds binding chordin-like 2 – biochemical, small-molecule microarray, 635 nm fluorescence, primary screen (AID 1126).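 Note: printed compound slides probed with Chrdl2 protein at 4 µg/mL for 1 h at 4 C; score merges 667 nm emission intensity with signal to noise over three replicate slides.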 Particulars: fluorescence 635 nm, higher = more signal.
The target of test [10] is Concanavalin-A (Canavalia ensiformis) (UniProt P02866). Put plainly: compounds binding concanavalin A lectin – biochemical, small-molecule microarray, Alexa647 label, 635 nm, artefact control for SMM control protein annotation, primary screen (AID 1127).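 Note: z combines 667 nm emission intensity with signal-to-noise across three replicate slides.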 The conditions noted are these: ConA-A647 binding fluorescence, higher = more signal.
Chain of Concanavalin-A (Canavalia ensiformis) (P02866 whole entry, looked up): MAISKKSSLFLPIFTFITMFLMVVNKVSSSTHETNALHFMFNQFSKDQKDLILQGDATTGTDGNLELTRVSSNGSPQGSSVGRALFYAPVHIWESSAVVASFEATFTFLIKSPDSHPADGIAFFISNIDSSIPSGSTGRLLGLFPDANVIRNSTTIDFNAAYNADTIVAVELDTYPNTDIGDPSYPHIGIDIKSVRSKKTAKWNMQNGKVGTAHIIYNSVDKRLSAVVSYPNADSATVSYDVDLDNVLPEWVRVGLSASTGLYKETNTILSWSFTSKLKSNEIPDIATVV
Test [11] is described as follows: compounds binding Alexa647 anti-His antibody – biochemical, small-molecule microarray, 635 nm fluorescence, artefact control for SMM control protein annotation, primary screen (AID 1128).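 Note: score merges feature fluorescence with signal-to-noise for each printed compound spot.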 The conditions noted are these: higher = more signal.
Test [12] relates to Human papillomavirus type 1a E7 protein (residues 1-88). Put plainly: HPV1a E7 small-molecule binders, primary screen, biochemical, small-molecule microarray, residues 1-88, 635 nm (AID 1129). Particulars: small-molecule microarray binding, fluorescence 635 nm; higher = more signal.
The target of test [13] is Focal adhesion kinase 1 (Homo sapiens) (UniProt Q05397). Put plainly: PTK2 protein binding on printed compound slides – biochemical, small-molecule microarray, 635/667 nm fluorescence, BSA, DTT, primary screen (AID 1130).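 Note: composite of spot emission at 667 nm and signal to noise over triplicate slides.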 The conditions noted are these: 635 nm fluorescence, higher = more signal.
Chain of Focal adhesion kinase 1 (Homo sapiens) (Q05397 whole entry, looked up): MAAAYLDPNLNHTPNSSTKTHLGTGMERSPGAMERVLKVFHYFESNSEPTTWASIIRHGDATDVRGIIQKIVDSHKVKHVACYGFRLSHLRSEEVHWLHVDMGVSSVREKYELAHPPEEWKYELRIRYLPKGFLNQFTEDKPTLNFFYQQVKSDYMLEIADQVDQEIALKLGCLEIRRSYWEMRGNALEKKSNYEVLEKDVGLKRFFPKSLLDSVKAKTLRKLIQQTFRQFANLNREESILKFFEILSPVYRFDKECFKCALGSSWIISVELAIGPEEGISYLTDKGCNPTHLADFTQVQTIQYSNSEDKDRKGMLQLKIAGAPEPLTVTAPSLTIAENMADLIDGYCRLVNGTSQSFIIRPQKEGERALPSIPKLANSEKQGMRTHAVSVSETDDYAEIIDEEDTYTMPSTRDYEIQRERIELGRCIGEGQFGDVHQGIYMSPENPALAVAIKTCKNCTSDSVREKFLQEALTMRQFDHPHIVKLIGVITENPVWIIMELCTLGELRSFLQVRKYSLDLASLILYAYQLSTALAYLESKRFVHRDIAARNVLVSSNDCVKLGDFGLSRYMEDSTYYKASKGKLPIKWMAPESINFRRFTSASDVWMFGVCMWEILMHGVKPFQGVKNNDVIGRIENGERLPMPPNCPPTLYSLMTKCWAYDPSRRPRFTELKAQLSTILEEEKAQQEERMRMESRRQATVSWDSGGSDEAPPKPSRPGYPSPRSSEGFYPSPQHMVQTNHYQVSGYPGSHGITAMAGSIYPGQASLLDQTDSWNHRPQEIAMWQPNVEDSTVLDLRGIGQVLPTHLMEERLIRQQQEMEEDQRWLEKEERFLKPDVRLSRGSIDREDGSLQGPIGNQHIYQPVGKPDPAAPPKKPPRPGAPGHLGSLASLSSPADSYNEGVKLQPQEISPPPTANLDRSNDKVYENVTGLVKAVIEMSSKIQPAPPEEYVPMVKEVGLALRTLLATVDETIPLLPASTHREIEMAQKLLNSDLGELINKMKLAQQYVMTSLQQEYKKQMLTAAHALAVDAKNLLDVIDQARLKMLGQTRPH
The test system of test [14] is Fibrinogen (Alexa647-labelled). Kind of test: Alexa647-fibrinogen binding to printed small molecules – biochemical, small-molecule microarray, 635/667 nm fluorescence, artefact control for SMM control-protein annotation, profiling panel (AID 1131).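 Note: z-score merges 667 nm fluorescence with per-spot signal-to-noise over triplicate slides.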 Particulars: fibrinogen-A647 binding fluorescence, higher = more signal.
The target in test [15] is Follistatin (Homo sapiens) (UniProt P19883). Put plainly: FST protein binding to printed compounds – biochemical, small-molecule microarray, 635/667 nm fluorescence, primary screen (AID 1132). The conditions noted are these: 635 nm fluorescence, higher = more signal.
Chain of Follistatin (Homo sapiens) (P19883 whole entry, looked up): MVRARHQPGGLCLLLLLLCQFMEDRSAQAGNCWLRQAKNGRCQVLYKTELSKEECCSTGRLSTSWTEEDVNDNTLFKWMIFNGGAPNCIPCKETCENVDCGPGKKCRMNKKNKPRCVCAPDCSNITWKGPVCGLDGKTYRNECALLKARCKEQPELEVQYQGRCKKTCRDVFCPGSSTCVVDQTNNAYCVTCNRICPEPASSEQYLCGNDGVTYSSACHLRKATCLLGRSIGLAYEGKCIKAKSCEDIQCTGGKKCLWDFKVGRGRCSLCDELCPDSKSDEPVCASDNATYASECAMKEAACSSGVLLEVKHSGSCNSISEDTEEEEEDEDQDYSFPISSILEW
Test [16] addresses Fibroblast growth factor 2 (Homo sapiens) (UniProt P09038). Put plainly: basic fibroblast growth factor binding to printed compounds – biochemical, small-molecule microarray, 635/667 nm fluorescence, primary screen (AID 1133). Particulars: FGF2, fluorescence 635/667, higher = more signal.
A short description of test [17]: JC-1 mitochondrial potential readout, lung cancer cells – cell-based, A549, JC-1 fluorescence, basal, 24 h, 100 nL, profiling panel (AID 1138).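 Note: A549 lung adenocarcinoma cells under basal conditions with no added stimulus; test concentration not given here.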 The conditions noted are these: higher = more signal.
Test [18] concerns Lefty1. Put plainly: Lefty1 protein binding to printed compounds – biochemical, small-molecule microarray, 635/667 nm fluorescence, primary screen (AID 1139). Particulars: fluorescence 635/667, higher = more signal.
Test [19] deals with wheat germ agglutinin (Triticum aestivum), Alexa647-labelled. Put plainly: Alexa647-WGA lectin binding to printed small molecules – biochemical, small-molecule microarray, 635/667 nm fluorescence, artefact control for SMM control-protein annotation, profiling panel (AID 1140).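 Note: score merges 667 nm feature emission with signal to noise over triplicate slides.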 The conditions noted are these: WGA-A647 binding, 635 nm fluorescence, higher = more signal.
Test [20] has as its target Luciferin 4-monooxygenase (Photinus pyralis) (UniProt P08659). Put plainly: inhibition of purified Photinus pyralis luciferase – biochemical, luminescence, purified enzyme, 2006 set, primary screen (AID 1141).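 Note: cell-free assay with purified firefly luciferase at 100 ng per well in PBS; test concentration not given here.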 The conditions noted are these: purified firefly luciferase, SteadyGlo luminescence, 30 min; higher = more signal, called active from +8 up or from −8 down.

Chain of Luciferin 4-monooxygenase (Photinus pyralis) (P08659 whole entry, looked up): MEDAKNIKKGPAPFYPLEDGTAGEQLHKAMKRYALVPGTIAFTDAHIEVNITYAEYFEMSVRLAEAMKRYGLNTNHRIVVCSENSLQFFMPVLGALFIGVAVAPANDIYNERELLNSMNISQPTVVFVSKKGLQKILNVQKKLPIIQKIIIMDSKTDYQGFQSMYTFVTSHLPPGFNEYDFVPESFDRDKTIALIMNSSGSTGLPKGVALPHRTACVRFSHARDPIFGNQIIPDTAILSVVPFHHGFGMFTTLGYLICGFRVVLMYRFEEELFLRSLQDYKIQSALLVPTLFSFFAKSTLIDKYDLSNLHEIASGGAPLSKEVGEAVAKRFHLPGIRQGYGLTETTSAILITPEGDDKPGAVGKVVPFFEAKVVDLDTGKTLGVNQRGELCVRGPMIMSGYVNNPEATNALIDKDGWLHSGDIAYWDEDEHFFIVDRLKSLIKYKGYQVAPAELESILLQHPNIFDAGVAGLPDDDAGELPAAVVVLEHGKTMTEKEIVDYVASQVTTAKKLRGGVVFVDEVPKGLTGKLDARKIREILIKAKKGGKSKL
Chain of Fibroblast growth factor 2 (Homo sapiens) (P09038 whole entry, looked up): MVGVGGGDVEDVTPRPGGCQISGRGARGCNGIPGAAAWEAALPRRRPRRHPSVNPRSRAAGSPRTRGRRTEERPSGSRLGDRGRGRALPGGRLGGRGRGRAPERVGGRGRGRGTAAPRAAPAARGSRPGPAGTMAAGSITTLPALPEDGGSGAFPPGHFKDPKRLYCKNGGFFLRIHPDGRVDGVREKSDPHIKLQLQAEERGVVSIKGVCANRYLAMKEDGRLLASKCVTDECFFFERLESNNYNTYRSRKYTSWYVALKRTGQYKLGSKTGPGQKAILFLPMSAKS
Chain of Albumin (Bos taurus) (P02769 whole entry, looked up): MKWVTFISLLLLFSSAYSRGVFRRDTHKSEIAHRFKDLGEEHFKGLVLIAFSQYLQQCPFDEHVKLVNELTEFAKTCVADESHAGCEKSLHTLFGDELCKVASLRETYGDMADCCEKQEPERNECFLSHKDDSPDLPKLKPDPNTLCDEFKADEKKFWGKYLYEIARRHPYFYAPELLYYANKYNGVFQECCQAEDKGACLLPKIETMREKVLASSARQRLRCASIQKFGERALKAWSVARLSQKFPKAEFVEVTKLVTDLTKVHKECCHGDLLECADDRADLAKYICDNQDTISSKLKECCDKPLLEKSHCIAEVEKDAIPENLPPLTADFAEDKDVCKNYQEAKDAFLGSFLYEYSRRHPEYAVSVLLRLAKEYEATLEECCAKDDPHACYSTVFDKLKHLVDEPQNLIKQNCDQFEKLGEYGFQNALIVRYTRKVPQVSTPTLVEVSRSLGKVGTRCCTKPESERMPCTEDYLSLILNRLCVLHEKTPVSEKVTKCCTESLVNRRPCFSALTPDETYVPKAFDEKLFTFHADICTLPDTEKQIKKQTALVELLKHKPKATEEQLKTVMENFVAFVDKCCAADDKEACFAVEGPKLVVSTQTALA

As to `CCOC(=O)C[C@H]1[C@H](OC(=O)c2ccc(C(=O)c3ccccc3)cc2)[C@@H](NC(=O)Cc2ccc(OC)cc2)c2cc(OCCCO)ccc2N1C(=O)Cc1ccc(OC)cc1`, the composite z-score is 0.602 in test [1]; 0.0397 in test [3]; -0.0505 in test [4]; 0.0899 in test [5]; 0.954 in test [6]; 0.397 in test [7]. The composite z-score in test [8] was 1.05; in test [9] it was -0.49; in test [10] it was 1.01; in [11], 0.0446; in test [12], 1.07; in test [13], 0.551. In addition, the composite z-score in test [14] was 0.729; in [15], 0.295; in [16], -0.078; in test [18], 0.607; in test [19], 0.855. Besides, the composite Z-score in test [2] was -0.333 (inactive). Moreover, the z-score is 2.88 in test [17] and -0.927 (inactive) in test [20].

Regarding `C[C@@H](OCc1ccccc1)C1NC(=O)[C@@]23C(=O)N[C@@H](Cc4ccccc4)C2[C@H](C)[C@@]2(C)O[C@H]2C3/C=C/C/C=C\CNC(=O)[C@@H]2CCCN2C1=O` (stereo not given in full), the composite z-score in [1] was -0.149; in [3] it was -0.0921; in test [4] it was -0.147; in test [5], 0.619; in [6], -0.357; in test [7], -0.296. The composite z-score was -0.898 in [8]; 0.377 in [9]; -0.896 in test [10]; -0.0278 in test [11]; -0.443 in test [12]; -0.709 in test [13]. The composite z-score in test [14] was -0.632; in test [15] it was 0.0944; in [16] it was 0.166; in [18], 0.0078; in test [19], -0.927. Further, the composite Z-score in [2] was -0.216 (inactive). The z-score in test [17] is 2.49; in test [20] it was -1.45 (inactive).

In the case of `C=CCNC(=O)[C@@H]1[C@H]2C(=O)O[C@H](c3ccccc3)[C@H](c3ccccc3)N2[C@H](c2ccc(O)cc2)[C@@]12C(=O)Nc1ccc(C#Cc3ccc(OC)cc3)cc12`, the composite z-score was 0.29 in test [1]; 0.0563 in test [3]; -0.0451 in test [4]; 0.31 in [5]; 0.928 in [6]; 0.482 in test [7]. Besides, the composite z-score is 1.32 in test [8]; -0.0134 in test [9]; 1.12 in [10]; 1.11 in test [11]; 1.2 in test [12]; 0.552 in test [13]. Also, the composite z-score came out at 0.924 in test [14]; 1.03 in [15]; 0.363 in [16]; 0.849 in test [18]; 1.14 in test [19]. The composite Z-score in test [2] was 0.422 (inactive). For the same compound, the values for the z-score in test [17] and in [20] were -1.18 and -0.968 (inactive), respectively.

Take `COCCOC(=O)N1C(=O)[C@@]2(c3cc(C#CC4(O)CCCCCC4)ccc31)[C@H](C(=O)NC[C@H](O)c1ccccc1)[C@H]1C(=O)O[C@H](c3ccccc3)[C@H](c3ccccc3)N1[C@@H]2c1ccccc1OCCO`: the composite z-score in test [1] is -0.383; in test [3] it was 0.0596; in [4], -0.0956; in test [5], 0.668; in test [6], 1.04; in test [7], -0.0189. Also, the composite z-score worked out at 1.32 in [8]; 0.405 in test [9]; 1.14 in [10]; 0.67 in test [11]; 1.16 in test [12]; 0.714 in [13]. For the same compound, the composite z-score in test [14] was determined as 0.873; in [15], 1.28; in test [16], 1.56; in [18], 1.4; in [19], 0.791. Besides, the composite Z-score in test [2] was 1.51 (inactive). For the same compound, the z-score in [17] was -0.88; in test [20], -1.81 (inactive).

With `CCOC(=O)C[C@H]1[C@H](OC(=O)Cc2ccc3c(c2)OCO3)[C@@H](NC(=O)c2ccc3ccccc3c2)c2cc(OCCCO)ccc2N1C(=O)c1ccc2ccccc2n1`, the composite z-score in test [1] was 0.661; in test [3] it was 0.0349; in test [4], -0.0523; in test [5], 0.371; in test [6], 0.77; in test [7] it was 0.562. Moreover, the composite z-score in test [8] is 0.826; in test [9], -0.318; in test [10], 0.356; in [11], 0.0303; in test [12] it was 0.731; in test [13], -0.339. The composite z-score in [14] came out at 0.774; in test [15] it was 0.197; in test [16] it was 0.334; in test [18], 0.37; in test [19] it was 1.06. For the same compound, the composite Z-score in test [2] was -0.102 (inactive). The z-score was 2.55 in test [17] and -1.25 (inactive) in test [20].

`O=C1N(CCS(=O)(=O)c2ccccc2)Cc2ccccc2[C@@H]2OC(c3ccc(OCCCO)cc3)=N[C@]12Cc1ccccc1`: the composite z-score in [1] is -0.0444; in test [3], 0.165; in [4], 0.0042; in test [5], 0.742; in [6], 2.84; in [7], 0.599. The composite z-score in test [8] was found to be 1.29; in test [9], 0.286; in [10], 1.13; in test [11] it was 3.33; in test [12] it was 1.27; in [13], 0.526. Also, the composite z-score in test [14] was found to be 0.988; in [15], 1.34; in test [16], 1.68; in test [18], 1.1; in [19], 1.23. Moreover, the composite Z-score in [2] is 1.83 (inactive). The z-score is -0.0106 in test [17] and -2.12 (inactive) in test [20].

On to `COC(=O)C1=CC(c2ccc(CO)cc2)=CC(C2CC2)N(C)C=C1C(=O)OC` (stereo not given), for which the composite z-score in [1] was 0.965; in [3], -0.0903; in [4], -0.0617; in test [5], 0.874; in [6], 1.73; in [7], 0.969. The composite z-score is 0.862 in [8]; -0.73 in test [9]; -0.0948 in test [10]; 0.822 in [11]; -0.203 in test [12]; 0.883 in [13]. The composite z-score in [14] was 0.707; in [15] it was -0.743; in test [16], -0.326; in [18], -0.615; in [19] it was 1.28. In test [2], the composite Z-score was 0.498 (inactive). Also, the z-score in test [17] is 1.63; in test [20], -1.8 (inactive).
